# Results taken from PubChem BioAssay AID652054 (National Center for Advancing Translational Sciences (NCATS), 2013).
# In all, about 360,000 compounds went through this assay and about 9,100 (2.5%) were called active. Another 4% or so got no clear call; they are omitted. Many of the other results were omitted from the sample, so actives are more common in it than they were. Values without a mark were called inactive. Cut-off read from the data, not from the text of the source: active = max response below about -50%; inconclusive = no clear call, values can overlap the other calls; inactive = above that.
# Biological target: D(3) dopamine receptor (Homo sapiens) (UniProt P35462)
# Experiment: qHTS of D3 Dopamine Receptor Antagonist: qHTS
# Details: D3R cells, DiscoveRx beta-arrestin luminescence, antagonist mode; stronger effect = lower value
# Method in brief: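 Cells plated overnight at 1500 cells/well, then exposed to library compounds with dopamine controls for 90 minutes at 37 degrees C. DiscoveRx reagent added for 30–60 minutes at room temperature; luminescence read, quantitative HTS format.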
# % is set by controls: 0 for no effect and ±100 for the full control effect.
# Chain of D(3) dopamine receptor (Homo sapiens) (P35462 whole entry, looked up): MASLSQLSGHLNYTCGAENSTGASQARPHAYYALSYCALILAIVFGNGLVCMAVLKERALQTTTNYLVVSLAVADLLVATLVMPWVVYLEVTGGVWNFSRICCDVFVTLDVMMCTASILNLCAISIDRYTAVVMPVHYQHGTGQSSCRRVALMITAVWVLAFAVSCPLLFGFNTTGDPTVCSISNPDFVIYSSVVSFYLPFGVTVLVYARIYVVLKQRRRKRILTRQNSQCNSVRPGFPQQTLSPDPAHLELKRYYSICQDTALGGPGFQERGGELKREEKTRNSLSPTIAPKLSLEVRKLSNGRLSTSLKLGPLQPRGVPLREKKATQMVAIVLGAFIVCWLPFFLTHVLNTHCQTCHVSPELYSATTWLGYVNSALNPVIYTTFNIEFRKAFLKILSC
row,SMILES,"max response, negative = inhibition"
1,COc1cccc(NC(=O)N(C)C[C@@H]2Oc3ncc(Br)cc3C(=O)N([C@@H](C)CO)C[C@H]2C)c1,-24.9%
2,COc1ccccc1Cc1c(-c2ccc(Cl)cc2)nc2ccc(Cl)cn12,6.17%
3,CC(Nc1nc(N2CCCC2)nc2ccccc12)c1ccccc1 (stereo not given),-74.8% (active)
4,S=C(NCCc1ccccc1)N1CCn2cccc2C1c1ccncc1 (stereo not given),6.2%
5,COc1ccc2c(c1)CCCO[C@]21O[C@H](CCO)C[C@H](O)[C@H]1O,-5.1%
6,O=C(COC(=O)/C=C/c1ccc(Cl)cc1)NC1CCS(=O)(=O)C1 (stereo not given),-20.8%
7,Cn1c(C(=O)NCCCN2CCN(c3cccc(Cl)c3)CC2)cc2c(=O)n(C)c3ccccc3c21,-103% (active)
8,CCc1cc(C(=O)N(CC)CC(=O)Nc2c(F)cccc2F)sc1C,0%
9,COC(=O)c1ccc2nc(-c3ccc(Cl)cc3)c(Cc3cccc(F)c3)n2c1,88.8%
10,COc1ccc(CCNC(=O)c2cc3sccc3n2C)cc1OC,-72% (active)
11,S=c1c2[nH]cnc2ncn1CCSc1ncnc2nc[nH]c12,-78.7% (active)
12,COc1ccccc1N1CCN(/N=C\C(Br)=C\c2ccccc2)CC1,-13.9%
13,Cc1cc2oc(=O)cc(CN(C)Cc3ccccc3)c2cc1Cl,9.91%
14,Cc1ccccc1-c1csc(C(O)c2cccc(Cl)c2)n1 (stereo not given),-14.8%
15,O=S(=O)(c1ccccc1)c1nc(-c2ccccc2)oc1NCCCN1CCOCC1,-64.3% (active)
16,COc1cc(C=NC2CCCCC2)ccc1O,22%
17,O=C(O)c1ccc([N+](=O)[O-])cc1Sc1ccsc1,-56.7% (active)
18,Oc1ccc(N=Nc2nccs2)c(O)c1,-73.7% (active)
19,CC(=O)c1ccc(NC(=O)Nc2ccc([N+](=O)[O-])cc2C)cc1,-18.2%
20,CCOC(=O)c1ccc(-c2ccc(C(=O)Nc3cccnc3)o2)cc1,9.54%
21,CC(C=Cc1ccccc1)=NNS(=O)(=O)c1ccc([N+](=O)[O-])cc1,-22%
22,OC[C@@H]1CN(C2CCCC2)C[C@H](n2cnc3c(NC4CCC4)ncnc32)O1,-7.86%
23,OC(c1ccc(Cl)c(F)c1)c1ncc(-c2ccccc2Cl)[nH]1 (stereo not given),-18%

row,SMILES,"max response, negative = inhibition"
1,CC(C)c1ccc(OCC(O)CN2CCN(c3ccccn3)CC2)cc1 (stereo not given),-29.5%
2,CCOC(=O)N1CCN(CCC(=O)Nc2cc(OC)ccc2OC)CC1,2%
3,CC1=C(C(=O)N2CCOCC2)CC(CC(=O)NCCN2CCOCC2)C(=O)N1CCC1=CCCCC1 (stereo not given),35.9%
4,CCCCC[C@@H]1C=C(C(=O)OCC)[C@H](c2ccccc2)N1S(=O)(=O)c1ccc(C)cc1,0%
5,CCN(CC)CCN(C)C(c1ccnc2ccccc12)c1nnnn1-c1ccc2c(c1)OCCO2 (stereo not given),0%
6,O=C(N/N=C/c1ccc(O)cc1)/C(=C/c1ccc([N+](=O)[O-])cc1)NC(=O)c1ccccc1,-52.3% (active)
7,COc1ccccc1CNC(=O)c1cc(-c2cc(Cl)ccc2C)n[nH]1,3%
8,NC(Cc1ccc(F)cc1)c1csc(Nc2nncc3ccccc23)n1 (stereo not given),7.2%
9,CCc1nc(NCCO)c(C#N)c2c1CCCC2,-13.6%
10,COC(=O)[C@H]1C[C@H](OC(=O)NCc2ccccc2)[C@@]2(O)CN(S(=O)(=O)c3ccc(C)cc3)CC2[C@H]1C(=O)OC (stereo not given in full),-0.452%
11,NC(c1ccccc1)c1csc(NC(=O)Nc2cccc(C(F)(F)F)c2)n1 (stereo not given),18.1%
12,COc1ccc(NC(=O)c2sccc2SCC#N)cc1,-82.3% (active)
13,COc1cccc(CNc2nc3cc(-c4csc5ccccc45)sc3c(=O)n2C)c1,6.45%
14,C/C(=N\NC(=O)Cc1ccc(Cl)cc1)c1ccccn1,-93.2% (active)
15,Cc1ccccc1C#CC1=CC(=O)CC(C)(C)C1,-9.95%
16,O=C1c2ccccc2-c2ccccc2NC1O (stereo not given),0%
17,CC(=O)Nc1c(-c2ccc(C)cc2)nc2ccc(Cl)cn12,-4.26%
18,O=S1(=O)CC(N2CCN(c3ccccn3)CC2)CN1Cc1ccc(F)cc1 (stereo not given),7.7%
19,CCOC(=O)C1CCCN(C(=O)c2cccc3ccccc23)CC1 (stereo not given),15.1%
20,Cc1ccccc1S(=O)(=O)NC(=O)C1(C)CCN1C(=O)C1(c2ccccc2)CCCC1 (stereo not given),15.6%
21,COCOCCn1cc(CN2CCS(=O)(=O)N(Cc3ccc(-c4ccc(OC)cc4)cc3)C(CC(C)C)C2=O)nn1 (stereo not given),10.8%
22,O=S1(=O)CC(N2CCN(CCO)CC2)CN1Cc1cn(Cc2ccc(Cl)cc2)nn1 (stereo not given),-11.2%
23,CCN1C(=NCc2ccc(OC)cc2)N[C@@H](CCc2ccccc2)[C@H](C(=O)NCc2ccc(OC)cc2)[C@H]1C,4.01%

row,SMILES,"max response, negative = inhibition"
1,COc1ccc(C(C(=O)Nc2c(C)cccc2C)N2CCN(c3ccc(C)cc3)CC2)cc1 (stereo not given),11.5%
2,CC(C)c1cc(C(=O)N/N=C/c2ccoc2)c(O)c(C(C)C)c1,-60.7% (active)
3,O=[N+]([O-])c1ccc(N2CCSCC2)cc1O,-6.65%
4,CCc1cccc(C)c1NC(=O)COC(=O)CNC(=O)c1cccs1,5.78%
5,CC1(C(=O)NCc2ccccc2)CSCC(=O)N1CCCN1CCOCC1 (stereo not given),2.3%
6,Cc1cc(C)n(-c2nnc(N3CCN(c4ccccc4)CC3)nn2)n1,-8.33%
7,CN1OC[C@@H]2CN(S(=O)(=O)c3cccc(C(F)(F)F)c3)[C@H](c3ccc(-c4cc5ccccc5o4)cc3)C[C@@H]21,-12%
8,N#Cc1ccc(C(C(=O)NCc2ccccc2)n2c(=O)c(-c3ccco3)nc3ccccc32)cc1 (stereo not given),-4.27%
9,c1ccc2cc3[nH]c(CN4CCCCC4)nc3cc2c1,-50.3% (active)
10,CN(C)C(CNC(=O)c1cc2ccccc2o1)c1ccccc1 (stereo not given),-82.9% (active)
11,C[C@H](CO)N1C[C@H](C)[C@@H](CN(C)C(=O)c2cnccn2)Oc2ncc(Br)cc2C1=O,-23.4%
12,O=C(CSc1nc2cccc(F)c2c(=O)n1-c1ccccc1)Nc1ccc2c(c1)CCC2,-3.93%
13,COc1ccc(C(CNC(=O)c2ccc(NS(=O)(=O)c3ccc(F)c(C)c3)cc2)N(C)C)cc1 (stereo not given),-15.4%
14,O=C(Nc1cc(Br)ccc1F)c1nc[nH]c1C(=O)NCc1ccccc1,-14.4%
15,O=C(Nc1sc2c(c1C(=O)O)CCC2)c1ccccc1F,-1.53%
16,O=C(Nc1cccc(Cl)c1)c1cc([N+](=O)[O-])ccc1N1CCN(CCO)CC1,-13.4%
17,CC(=O)Nc1ccc(C=CC(=O)c2ccc([N+](=O)[O-])cc2)cc1,1.23%
18,CC(OC(=O)c1ccc(NC(=O)CC#N)cc1)C(=O)Nc1ccc(S(=O)(=O)N2CCCC2)cc1 (stereo not given),2.56%
19,CC(=O)c1ccc(OCC(O)CN2CCN(S(=O)(=O)c3cccc(Br)c3)CC2)cc1 (stereo not given),22%
20,CC(C)Oc1cc(F)ccc1-c1cc(C(=O)Nc2cccc(Cl)c2)[nH]n1,0%
21,O=C(CCl)Nc1ccc(Sc2ccc(NC(=O)CCl)cc2)cc1,-60.1% (active)
22,CC1=C(C(=O)N2CCOCC2)CC(CC(=O)NCc2cccc3ccccc23)C(=O)N1CCC1=CCCCC1 (stereo not given),-26.6%
23,CC(=O)Nc1ccc2c3c(ccc([N+](=O)[O-])c13)CC2,-18.8%

row,SMILES,"max response, negative = inhibition"
1,Cc1c(C(=O)NCc2ccc(C#N)cc2)sc(=O)n1Cc1ccc(C(=O)N(C)C)cc1,16.1%
2,Oc1ccccc1CN1CCN(C(c2ccccc2)c2ccccc2)CC1,-76.9% (active)
3,COc1ccc(C(=O)N2CCCCC2c2cc(C(=O)Nc3ccc(F)c(Cl)c3)no2)cc1 (stereo not given),-6.17%
4,CN(c1ccc(C(=O)NCc2ccccn2)cc1)S(C)(=O)=O,-116% (active)
5,CC1(C)Cc2ccccc2-c2nc(CN3CCOCC3)[nH]c(=O)c21,8.19%
6,COc1ccc(C(=O)OCC(=O)NCC2CCCCC2)cc1S(=O)(=O)N1CCCc2ccccc21,8.09%
7,COc1ccccc1C1=CC(=O)C[C@H](c2ccc(F)cc2)C1,-18.2%
8,CCCNC(=O)C1CC(=O)N(c2ccc(OCc3ccccc3)cc2)C1 (stereo not given),0%
9,Cn1cccc1/C=C1\SC(=S)N(NC(=O)c2ccc(Cl)cc2)C1=O,-70.7% (active)
10,Cc1ccc(CN2CCN(c3ncccn3)CC2)c(C)c1,-14.2%
11,Cn1c(=O)c2cc(NC(=O)NCCc3cccs3)ccc2n1Cc1cccc(C(F)(F)F)c1,18.7%
12,CC1C(=O)N(Cc2cn(CC3CCCCC3)nn2)CCS(=O)(=O)N1Cc1ccc(-c2cccc(N(C)C)c2)cc1 (stereo not given),0%
13,COc1ccc(-n2nnc3c(=O)n(CC(=O)OCc4ccccc4)cnc32)cc1,7.78%
14,COc1ccc(C(=O)N2CCCCC2c2cc(C(=O)Nc3ccccc3)no2)cc1 (stereo not given),-19.9%
15,CCC(C)(C)n1nnnc1C(c1cccs1)N1CCN(Cc2ccccc2)CC1 (stereo not given),-56.8% (active)
16,NC(=O)CSc1nnc(-c2cccc(S(=O)(=O)N3CCOCC3)c2)o1,-19.7%
17,CCn1c(SCC(=O)N2CCCC2=O)nc2ccccc21,7.76%
18,C[C@@H]1CN([C@H](C)CO)C(=O)CCCn2cc(nn2)CO[C@H]1CN(C)S(C)(=O)=O,12.7%
19,CN(C)C(CNC(=O)c1cccc(S(=O)(=O)N2CCc3ccccc3C2)c1)c1ccccc1 (stereo not given),-80.6% (active)
20,CCCS(=O)(=O)NC(=O)C1(C)CCCN(C(=O)c2ccnc(Cl)c2)C1 (stereo not given),-5.74%
21,COc1ccc(C(NC(=O)C2CCN(CCCc3ccccc3)CC2)c2cccs2)cc1 (stereo not given),-15.9%
